PubChem BioAssay (NCATS)
Results filed as inconclusive are left out. Calls of active or inactive are those of the source. Calls come from the whole dose curve; as a rule, active = well fitted inhibition curve with a large enough effect; inconclusive = small, poorly fitted or top-dose-only effect; inactive = flat fitted curve, though single readings scatter.

How the values were obtained:
Assay in all cases: qHTS profiling for inhibitors of Plasmodium falciparum proliferation (AID 504749); note: nearly all actives have a fitted effect of over 60% in size
Conditions in all cases: P. falciparum in erythrocytes, SYBR Green DNA, 72 h; series mostly up to 28.7 µM
CP265 = system: CP265
Summary of the method: (§1)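 Readout was DNA-dye fluorescence from lysed cultures, ex 485/em 535 nm. Parasitized red cells had grown 72 h with compound; data scaled between 0.29 uM artemisinin and DMSO wells and corrected using vehicle-only plates.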

CP266 = system: CP266
Summary of the method: as §1

CP268 = system: CP268
Summary of the method: as §1

CP269 = system: CP269
Summary of the method: as §1

CP286 = system: CP286
Summary of the method: as §1

CP291 = system: CP291
Summary of the method: as §1

CP297 = system: CP297
Summary of the method: as §1

CP305 = system: CP305
Summary of the method: as §1

CP315 = system: CP315
Summary of the method: as §1

CP325 = system: CP325
Summary of the method: as §1

CP335 = system: CP335
Summary of the method: as §1

DFO2036 = system: DFO2036
Summary of the method: as §1

DIV14 = system: DIV14
Summary of the method: as §1

DIV17 = system: DIV17
Summary of the method: as §1

DIV30 = system: DIV30
Summary of the method: as §1

Dd2 = system: Dd2
Summary of the method: as §1

ECU = system: ECU
Summary of the method: as §1

FAB9 = system: FAB9
Summary of the method: as §1

GB4 = system: GB4
Summary of the method: as §1

HB3 = system: HB3
Summary of the method: as §1

ICS = system: ICS
Summary of the method: as §1

JCK = system: JCK
Summary of the method: as §1

N140 = system: N140
Summary of the method: as §1

P93_24 = system: P93_24
Summary of the method: as §1

P94_40 = system: P94_40
Summary of the method: as §1

PAD = system: PAD
Summary of the method: as §1

PC15 = system: PC15
Summary of the method: as §1

PC26 = system: PC26
Summary of the method: as §1

PC49 = system: PC49
Summary of the method: as §1

SC27B = system: SC27B
Summary of the method: as §1

TAB109 = system: TAB109
Summary of the method: as §1

TAB113 = system: TAB113
Summary of the method: as §1

TAB165 = system: TAB165
Summary of the method: as §1

W2 = system: W2
Summary of the method: as §1

Measured: Potency
Potency is the fitted concentration of half-maximal effect.

CC[C@]1([C@H]2O[C@@H]([C@@H]3O[C@](O)(CO)[C@@H](C)C[C@H]3C)C[C@H]2C)CC[C@@H]([C@]2(C)CC[C@@]3(C[C@@H](O)[C@@H](C)[C@@H]([C@H](C)[C@H](OC)[C@H](C)C(=O)O)O3)O2)O1
active: CP265 31.6 nM | CP266 53.6 nM | CP268 37.9 nM | CP269 33.8 nM | CP286 22.4 nM | CP291 19 nM | CP297 33.8 nM | CP305 33.8 nM | CP315 33.8 nM | CP325 30.1 nM | CP335 19 nM | DFO2036 35.5 nM | DIV14 33.8 nM | DIV17 26.9 nM | DIV30 37.9 nM | Dd2 39.8 nM | ECU 50.1 nM | FAB9 70.8 nM | GB4 26.9 nM | HB3 44.7 nM | ICS 20 nM | JCK 70.8 nM | N140 39.8 nM | P93_24 44.7 nM | P94_40 25.1 nM | PAD 63.1 nM | PC15 56.2 nM | PC26 23.9 nM | PC49 70.8 nM | SC27B 50.1 nM | TAB109 31.6 nM | TAB113 50.1 nM | TAB165 112 nM | W2 19 nM
